Data taken from PubChem BioAssay (NCATS).
Inconclusive results are not listed. Entries that show only a call come without a potency. Active and inactive are the calls of the source. The call rests on the fitted dose curve; in most records, active means well fitted inhibition curve with a large enough effect; inconclusive means small, poorly fitted or top-dose-only effect; inactive means no such curve, though single readings can be large or run the other way.

biological target: Retinaldehyde dehydrogenase 3 (Homo sapiens) (UniProt P47895); test: qHTS for Inhibitors of the Aldehyde Dehydrogenase Family (ALDH1A3) Primary screen (AID 2061315); details: ALDH inhibition qHTS; series mostly up to 56 µM

Row | SMILES | Potency
1 | CC1CCC2(C(=O)OC3OC(COC4OC(CO)C(O)C(O)C4O)C(O)C(O)C3O)CCC3(C)C(=CCC4C5(C)CCC(O)C(C)(C(=O)O)C5CCC43C)C2C1(C)O (stereo not given) | inactive
2 | O=C1CCCC2=C1C(c1[nH]ncc1Cl)N=C(Nc1nc3ccccc3s1)N2 (stereo not given) | inactive
3 | Cc1nnc(-c2ccccc2)n1CCCn1ccnc1 | inactive
4 | Cc1cccc(-n2cnc3cc(C(=O)N4CCCC(c5ccccc5)C4)ccc32)c1 (stereo not given) | inactive
5 | Cc1ccc(S(=O)(=O)Nc2ccccc2C(=O)Nc2ncc(-c3ccccc3)s2)cc1 | inactive
6 | Cn1c2cc(B(O)O)sc2c2cnn(Cc3c(F)cccc3F)c(=O)c21 | inactive
7 | O=C(Nc1nc(-c2ccccc2)cs1)c1ccccc1-n1cnnn1 | inactive
8 | CC(C)(C)OC(=O)N[C@@H](Cc1ccc(O[S+](=O)([O-])c2cccc3cnccc23)cc1)C(=O)Nc1ccc(-c2ccccc2)cc1 | inactive
9 | Cc1cccc(-c2csc(N3CCC(C(N)=O)CC3)n2)c1 | inactive
10 | O=[S+]([O-])(c1ccc(N2CCOCC2)nc1)N1CCN([S+](=O)([O-])c2c(F)cccc2F)CC1 | inactive
11 | N#Cc1cccc(S(=O)(=O)N2CCN(S(=O)(=O)c3ccc4c(c3)OCCO4)CC2)c1 | inactive
12 | O=[S+]([O-])(c1ccc2c(c1)OCCO2)N1CCN([S+](=O)([O-])c2c(F)cc(F)cc2Br)CC1 | inactive
13 | Cc1ccc(OCCn2c(CCNC(=O)Cc3ccc(F)cc3F)nc3ccccc32)cc1 | inactive
14 | NC(=O)c1cccc(-c2noc(-c3ccccc3C(F)(F)F)n2)c1 | inactive
15 | COc1cc(-c2ccc3ncnc(NCc4nc(C)cs4)c3c2)cc(OC)c1OC | inactive
